High-throughput results deposited in PubChem BioAssay by National Center for Advancing Translational Sciences (NCATS).
In the library only some 2.4% were active in any assay of this set; here they are far more common.
D2 antag: antagonizes the human D2 dopamine receptor; inhibition, % at 10 µM; 2% of 340,000 active; P14416; HEK293 TREx D2 cells, calcium flux, dopamine EC80; in the data active means inhibition above about 30%; inactive means below that, where a call was filed
Target sequence (P14416 whole entry, looked up): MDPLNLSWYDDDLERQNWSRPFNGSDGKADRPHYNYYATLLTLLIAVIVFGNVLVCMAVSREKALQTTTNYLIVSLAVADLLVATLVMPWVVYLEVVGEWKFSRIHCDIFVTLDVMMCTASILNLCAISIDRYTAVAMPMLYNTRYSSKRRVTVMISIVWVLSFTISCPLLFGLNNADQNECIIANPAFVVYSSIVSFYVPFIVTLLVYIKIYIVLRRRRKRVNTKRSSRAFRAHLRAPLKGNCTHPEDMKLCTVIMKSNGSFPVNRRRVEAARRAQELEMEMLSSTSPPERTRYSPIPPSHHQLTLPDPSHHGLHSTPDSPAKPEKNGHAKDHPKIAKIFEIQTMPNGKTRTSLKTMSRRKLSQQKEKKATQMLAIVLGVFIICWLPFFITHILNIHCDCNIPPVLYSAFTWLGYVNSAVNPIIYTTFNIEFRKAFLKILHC
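Inhibition of EC80 dopamine-driven calcium flux, recorded kinetically, defines activity here; cells are a tetracycline-induced HEK293 T-REx line expressing force-coupled D2.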
D2 ag-1: activates the human D2 dopamine receptor | AID 485358 | 0.53% of 340,000 active | HEK293 T-REx D2 cells, calcium flux agonist mode | activation, % at 2 µM | P14416;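 active means activation over 3 SD above normal in the single-dose calcium agonist read, cut at about 30% in these data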
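Calcium-flux readout, 1 cycle/sec over 180 s following compound pin transfer, in inducible HEK293 Trex D2 cells (force-coupled); dopamine controls included. Positive calcium responses during this window marked compounds as potential agonists.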
D2 ag-2: human D2 receptor agonism in beta-arrestin assay | DiscoveRx PathHunter D2 beta-arrestin, luminescence, 90 min; 100% = 57 uM dopamine signal | activation, % (concentration not given with the values) | 0.084% of 360,000 active | AID 624465; in the data active means activation above about 40%; inconclusive means between about 15% and that limit
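DiscoveRx PathHunter D2 beta-arrestin cells (2,100/well) attached overnight, then compound-stimulated 90 min at 37 C in HBSS/10 mM HEPES/0.1% Tween-20 buffer; beta-galactosidase complementation read by luminescence after 1 h at ambient temperature. Dopamine 57 uM final (EC100) as control.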
D2 PAM-1: human D2 receptor positive allosteric modulation; DiscoveRx D2 beta-arrestin cells, luminescence, 90 min; 100% = 57 uM dopamine signal; 0.23% of 360,000 active; AID 624464; potentiation, % (test concentration not listed); in the data active means potentiation above about 50%; inconclusive means mostly about 30% to 49%
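PathHunter beta-arrestin assay in DiscoveRx D2 cells. Compounds were added with an EC20 of dopamine (50 nM final) for 90 min at 37 deg C. Luminescence was read 1 h after detection reagent, with 57 uM dopamine as the EC100 control.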
D2 PAM-2: positively modulates the human D2 dopamine receptor allosterically; P14416; HEK293 T-REx D2, calcium flux, EC20 dopamine potentiation; potentiation, % at 10 µM; 0.34% of 340,000 active; AID 485347;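 active means potentiation over 3 SD above the plate norm, cut at about 30% in these data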
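Potentiation of an EC20 dopamine calcium response is measured in a force-coupled, tetracycline-inducible Hek293 Trex D2 line. Compound-only kinetic reads over 180 s flag agonists before dopamine addition.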
D3 arrestin ag: D3 receptor agonism confirmed, beta-arrestin readout. AID 720506. Potency, µM (series often up to 76.9 µM), actives largely listed as activators. 4% of 2,300 active. shares compounds with D2 ag-1. DiscoveRx D3 beta-arrestin cells, luminescence, 90 min; further: nearly all actives have a fitted effect of over 70% in size
D2 ag-3: activates human D2 dopamine receptor in D3 counterscreen. shares compounds with D2 ag-1. DiscoveRx PathHunter D2 beta-arrestin, luminescence, 90 min; response scale: percent relative to full dopamine signal. Potency, µM (series often up to 76.9 µM), hits mostly activators. 5.9% of 2,300 active; further: nearly all actives have a fitted effect of over 70% in size
A number is an active result; – = inactive; ? = inconclusive; · = no result given; ! = not confirmed by another sample. Unless noted, the call rests on the fitted dose curve; in most records, active means well fitted activation curve with a large enough effect; inconclusive means small, poorly fitted or top-dose-only effect; inactive means flat fitted curve, though single readings scatter.

SMILES | D2 antag | D2 ag-1 | D2 ag-2 | D2 PAM-1 | D2 PAM-2 | D3 arrestin ag | D2 ag-3
COc1cc(OC)cc(C(=O)N2CCN(C3CCCCC3)CC2)c1 | – | – | – | – | – | · | ·
COc1ccccc1N1CCN(CC(=O)c2c(C)n(C)c3ccccc23)CC1 | – | – | – | – | – | · | ·
Cc1occc1-c1nnc(SCC(=O)Nc2nc3ccccc3s2)o1 | – | 45.4 | – | – | – | – | –
Cc1ccc(S(=O)(=O)c2cc3ccccc3oc2=O)cc1 | – | – | – | – | – | · | ·
Clc1cccc(Nc2ncnc3ccc(Br)cc23)c1 | – | – | – | – | – | · | ·
CN(CCOc1ccc(F)cc1)Cc1ccccc1 | – | – | – | – | – | · | ·
CC(=O)c1cccc(OCC(O)CN2CCN(S(=O)(=O)c3c(F)cccc3F)CC2)c1 (stereo not given) | – | – | – | – | – | · | ·
COc1ccc(-c2c(C#Cc3ccsc3)c3cc(-c4ccc(OC)c(F)c4)ccc3n2C)cc1 | – | – | – | – | – | – | –
O=C(/C=C\c1ccc(-c2ccccc2)o1)c1ccccc1 | · | · | – | – | · | · | ·
CC(=O)Nc1cc(NC(C)=O)c2nc(N)sc2c1 | – | – | – | – | – | – | –
Cc1c2c(nc3c(C)cccc13)OC(C)C2 (stereo not given) | – | – | – | – | – | – | –
Cc1ccc(NC(=O)CCC(=O)c2ccccc2)cc1 | · | · | – | – | · | · | ·
COC(=O)C1CCN(Cc2cn(-c3ccccc3)nc2-c2ccc3c(c2)OCO3)CC1 | 82 | 41 | – | – | – | – | –
CCCc1ccc(OCC(O)CN2CCN(c3ccccn3)CC2)cc1 (stereo not given) | 74 | 78 | ? | – | – | 1.3µM | ?
CC(C)(C)c1ccc(C(=O)N2CCN(CCNC(=O)C(=O)NCc3ccc(Cl)cc3)CC2)cc1 | – | – | – | – | – | – | –
Cc1ccc(C)c(NC(=S)N2CCN(c3ccccn3)CC2)c1 | – | – | – | – | – | – | –
O=C(Nc1nnc(S(=O)(=O)N2CCOCC2)s1)c1ccccc1Cl | – | 52.1! | – | – | – | – | –
Oc1ccc(CNCC2COc3ccccc3O2)cc1 (stereo not given) | 185.0 | 68.4 | – | – | – | – | –
COc1ccc(C(c2nnnn2C2CCCCC2)N2CCN(c3ccc(OC)cc3)CC2)cc1 (stereo not given) | – | – | – | – | – | · | ·
O=c1[nH]c(CN2CCN(c3ccccc3)CC2)nc2scc(-c3ccccc3)c12 | 32 | – | – | – | – | ? | –
CC(=O)Nc1ccc(NC(=O)C(Cc2ccccc2)N2Cc3ccccc3C2=O)cc1 (stereo not given) | · | – | · | · | – | · | ·
O=C(NCCN1CCN(c2ccccc2)CC1)c1cccc(Br)c1 | 78.0 | 89.1 | – | – | – | – | –
O=C(CCC(=O)c1ccccc1)NCCc1c[nH]c2ccccc12 | – | 66.2 | – | – | – | – | –
Cc1cc(Nc2ccccc2C)nc(-n2nc(C)cc2C)n1 | · | – | · | · | – | · | ·
N#CC1=C(N)N2C(=C(C#N)C1c1ccc(Br)cc1)Nc1ccccc12 (stereo not given) | – | – | – | – | – | · | ·
SMILES | D2 antag | D2 ag-1 | D2 ag-2 | D2 PAM-1 | D2 PAM-2 | D3 arrestin ag | D2 ag-3
CCCN(CCC)CCNC(=O)CCC(=O)Nc1ccc2nc(N3CCN(C)CC3)cc(C)c2c1 | – | – | – | – | – | – | –
Cc1nnc(N2C(=O)C(O)=C(C(=O)c3ccco3)C2c2ccc(F)cc2)s1 (stereo not given) | – | – | – | – | – | – | –
O=C(NCCN1CCN(C(=O)c2cccc(Br)c2)CC1)C(=O)Nc1ccc(Br)cc1 | – | – | – | – | – | · | ·
COc1ccc(N=C(N)SCc2ccccn2)cc1 | 44.6 | 33.0 | – | – | – | – | –
Cc1ccc(S(=O)(=O)N2CCN(C(=O)CN3CCc4ccccc4C3)CC2)cc1 | – | – | – | – | – | · | ·
Cc1ccc(NC(=O)[C@@H](c2ccccc2)N2Cc3ccccc3C2=O)cc1 | · | – | · | · | – | · | ·
Cc1ccc(NC(=O)c2ccc(OCc3c(C)noc3C)cc2)cc1 | – | – | · | · | – | · | ·
O=C(c1cccs1)N1CCN(Cc2cn[nH]c2-c2ccc(F)cc2F)CC1 | 52.9 | 80.3 | ? | – | – | ? | ?
Cc1nc(N2CCOCC2)c2c(C(=O)N3CCN(c4cccc(C)c4C)CC3)c(C)oc2n1 | · | – | · | · | – | · | ·
O=C(NCc1ccccc1)c1ccc(N2CCC3(CC2)CC(c2ccccc2)=NO3)c([N+](=O)[O-])c1 | – | – | – | – | – | · | ·
O=C(NCCN1CCN(c2ccccc2Cl)CC1)Nc1ccccc1 | 52 | 67 | – | – | – | – | –
Cc1cc(N2CCC(C(=O)N(CC(C)C)CC(C)C)CC2)n2nc(C)c(-c3ccc(Cl)cc3)c2n1 | · | – | · | · | – | · | ·
O=C(/C=C/c1ccco1)N1CCCC(c2ccccc2)C1 (stereo not given) | 56 | 57 | – | – | – | – | –
CCCCC(=O)OCc1c(-c2cccc(OC)c2)ncc2ccccc12 | – | – | – | – | – | – | –
CCN1C(C(=O)Nc2cc(C)on2)=C(O)c2ccccc2S1(=O)=O | – | 37.9 | – | – | – | – | –
CC1CCN(C(=O)Cn2c(=O)c3cccn3c3ccccc32)CC1 | · | · | – | – | · | · | ·
CN=c1scc(-c2ccc(F)cc2)n1/N=C/c1ccc(O)c(O)c1 | 76.2 | 31.9 | 102.9 | ? | · | 12.6µM | 31.6µM
O=C(Nc1ccc([N+](=O)[O-])cc1)c1cccc(S(=O)(=O)Nc2ccccn2)c1 | – | – | – | – | – | · | ·
COc1ccc(NC(=O)NCCN2CCN(c3cc(OC)ccc3OC)CC2)cc1 | – | – | – | – | – | · | ·
O=C(CSC1=N/C(=C/c2ccc(Cl)c(Cl)c2)C(=O)N1c1ccccc1F)NC1CC1 | 52 | – | – | – | – | – | –
COc1ccc(NC(=O)CN(c2cc(C)cc(C)c2)S(=O)(=O)c2c(C)noc2C)cc1Cl | · | – | · | · | – | · | ·
CSCCCN1CC[C@@H](N2CCN(c3ccccc3F)CC2)[C@H](O)C1 | 79 | 76 | ? | – | – | – | ?
Cc1ccc(C)c(OCC(=O)NNC(=O)CCN2CCN(c3ccccc3)CC2)c1 | 80.0 | 78.1 | – | – | – | – | ?
Cc1csc2nc(COc3ccccc3NC(=O)c3ccco3)cc(=O)n12 | · | – | · | · | – | · | ·
